# Source: PubChem (several laboratories)
# Mtb UGM inh – M. tuberculosis UGM enzyme inhibitors, primary screen, biochemical, fluorescence polarization, single point | purified UGM, fluorescence polarization probe displacement | 0.06% of 320,000 active | UDP-galactopyranose mutase (Mycobacterium tuberculosis (strain ATCC 25618 / H37Rv)), … | inhibition, % at 10 µM | AID 504406, 2011; in the data active = inhibition above about 10%, passing the limit was not always enough
# Target sequence (P9WIQ1 whole entry, looked up): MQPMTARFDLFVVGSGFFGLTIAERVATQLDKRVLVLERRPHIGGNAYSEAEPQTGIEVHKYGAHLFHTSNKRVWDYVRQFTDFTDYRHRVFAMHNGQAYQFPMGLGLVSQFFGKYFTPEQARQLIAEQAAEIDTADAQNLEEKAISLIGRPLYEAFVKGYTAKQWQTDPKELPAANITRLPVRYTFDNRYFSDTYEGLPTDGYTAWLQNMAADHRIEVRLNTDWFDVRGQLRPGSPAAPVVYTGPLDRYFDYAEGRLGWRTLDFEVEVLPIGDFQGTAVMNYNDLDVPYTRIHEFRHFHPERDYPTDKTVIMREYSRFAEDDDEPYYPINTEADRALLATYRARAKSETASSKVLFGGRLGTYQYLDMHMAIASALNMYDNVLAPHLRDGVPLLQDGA
# GDH-TPI counter – GDH-TPI coupling enzyme inhibitors, primary screen, artefact control for M. tuberculosis FBA inhibitor project, biochemical, absorbance, full deck; GDH-TPI coupled enzyme counterscreen, NADH absorbance; inhibition, % at 4.8 µM; 1.2% of 360,000 active; in the data active = inhibition above about 30%;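 also: 0% = DMSO wells and 100% = wells lacking the enzyme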
# Rv3671c inh – Rv3671c serine protease inhibitors, primary screen, biochemical, fluorescence polarization, M. tuberculosis H37Rv | inhibition, % at 5.96 µM | 0.048% of 320,000 active | P9WHR9; in the data active = inhibition above about 38%;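 also: extracellular domain of Rv3671c used as enzyme; 0% = enzyme with DMSO and 100% = no enzyme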
# FadD28 binding – inhibitors of FadD28 bisubstrate probe binding, primary screen, biochemical, fluorescence polarization, single point; Mycobacterium tuberculosis FadD28 fatty-acid-AMP ligase; 0.22% of 360,000 active; AID 588549, 2011; inhibition, % at 12.5 µM; in the data active = inhibition above about 8.5%, passing the limit was not always enough
# FBA Mtb inh – Mtb FBA enzyme inhibitors, primary screen, biochemical, fluorescence, strain H37Rv. purified M. tuberculosis FBA, fluorescence read-out. inhibition, % at 1 µM. 2.3% of 360,000 active. AID 588726, 2011; in the data active = inhibition above about 27%;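 also: 0% = vehicle and 100% = reference inhibitor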
# Mtb bLac sens – beta-lactam sensitization of Mtb H37Rv, H37Rv | M. tuberculosis H37Rv growth with meropenem, percent inhibition | inhibition, % at 25 µM | 0.27% of 330,000 active; call rule not given here;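 also: growth measured after seven days incubation then overnight dye step; 0% = bacteria only wells and 100% = bacteria with antibiotic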
# An asterisk follows results filed as active; ? = inconclusive; . = not tested or not shown; + = active, no number; ! = not active in a repeat. Only some compounds are listed: those with a hit (about 3.7% of all), similar ones and a draw of the others.
SMILES,Mtb UGM inh,GDH-TPI counter,Rv3671c inh,FadD28 binding,FBA Mtb inh,Mtb bLac sens
O=C(c1ccncc1)c1ccc(N2CCN(C3CC(=O)N(Cc4cccs4)C3=O)CC2)cc1 (configuration not stated),0.8,38.0*,7.5,-0.3,-4.5,2.6
COc1ccc(C(NC(=O)C2CCN(C/C=C/c3ccc(OC(C)=O)c(OC)c3)CC2)c2ccccn2)cc1 (configuration not stated),.,-2.6,.,-0.6,-1.7,.
O=C(CCCN1C(=O)/C(=C\c2ccco2)SC1=S)Nc1ccc(O)cc1C(=O)O,-0.1,9.6,-23.4,39.5*,6.5,2.5
COc1ccc(C)c2sc(N(CCN(C)C)C(=O)/C=C/c3cccs3)nc12,0.7,30.8*,-6.8,-2.6,-0.2,98.4
CN1CCc2c(sc3c2c(=O)n(-c2cccc(Cl)c2)c2nncn32)C1,-1.2,0.0,-1.1,-4.6,5.6,-0.3
Cc1cc(C)n(CCC(=O)N/N=C/c2ccc(O)cc2O)n1,.,31.1*,10.2,-1.5,3.6,36.8
CCOC(=O)CNC(=O)c1sc(NC(=O)/C=C/c2ccccc2)nc1C,2.1,32.5*,-3.6,-1.0,5.0,-6.0
CC(C)(C)c1ccc(C(=O)Nc2nnc(SCC(=O)NCC3CCCO3)s2)cc1 (configuration not stated),0.5,-6.2,-3.2,-2.6,-0.5,?
COc1ccc(C(C(=O)NCC2CCCO2)N(C(=O)c2snc(C(N)=O)c2N)c2ccccc2)cc1OC (configuration not stated),.,26.9,.,.,13.4,.
COc1cc(/C=C/c2cc(OC(C)=O)c3ccccc3n2)c(OC(C)=O)c([N+](=O)[O-])c1,1.3,36.8*,-0.4,0.9,-2.8,-4.5
CCOC(=O)C(=CNc1ncccc1C)C(=O)OCC,-0.6,38.0*,2.5,-0.1,-0.6,12.7
Cc1cc(C)nc(NC(=O)/C=C/c2ccc3c(c2)OCO3)c1,-2.9,40.0*,-8.2,2.0,13.2,4.5
CCn1c(C)nc2cc(C(=O)N/N=C/c3ccc(OC)c(O)c3)ccc21,1.1,38.9*,-5.0,-5.0,-0.7,0.6
CNc1cncc(-c2cccc(C(=O)NC3CC3)c2)n1,.,22.6,.,-1.1,+,.
Cc1ccccc1NC(=O)COC(=O)c1ccc(C)c(S(=O)(=O)N2CCCCC2)c1,.,4.9,.,-1.1,1.6,.
CCCCNC(=O)c1cccc(S(=O)(=O)N2CC3(C)CC2CC(C)(C)C3)c1 (configuration not stated),-3.1,1.9,-5.9,-2.4,0.1,-2.8
CN1c2ccccc2-c2nc3ccccc3n2C1c1cccs1 (configuration not stated),-1.2,4.1,-2.6,-4.3,+,4.1
CCOc1ccccc1CN1CCCC(CNC(=O)Cc2ccc(OC)cc2)C1 (configuration not stated),1.1,7.0,-2.8,-0.5,0.4,-10.6
N#Cc1nc(-c2cccs2)oc1NCc1ccccc1Cl,0.0,25.2,-3.9,-1.7,157.9*,73.7
COc1cc(OC)c(/C=N/NC(N)=S)cc1Br,0.8,34.7*,3.8,0.5,-0.6,41.5
Cc1cc(C(=O)N/N=C/c2ccc[nH]2)no1,-0.1,30.7*,-5.3,0.0,-3.1,-0.8
O=C1CCCC/C1=C\Nc1ccccc1C(=O)O,-1.8,4.8,-12.1,-0.3,21.3,-4.9
O=C(NC(CC(=O)N1CCN(c2ccccc2O)CC1)c1ccccc1)c1ccccc1Cl (configuration not stated),2.7,9.2,0.4,-3.4,5.5,-3.4
CCOC(=O)c1c(C)[nH]c(C(=O)OCC(=O)N(CC(C)C)C2CCS(=O)(=O)C2)c1C (configuration not stated),-2.9,7.0,3.5,.,0.3,-0.3
CCOc1ccc(-c2cc(C)[n+](CCc3ccc(OC)c(OC)c3)c(-c3ccc(OCC)cc3)c2)cc1,1.4,30.7*,.,0.5,-0.6,100.1
SMILES,Mtb UGM inh,GDH-TPI counter,Rv3671c inh,FadD28 binding,FBA Mtb inh,Mtb bLac sens
COc1cc(OC)cc(-c2c(-c3ccc(F)cc3)c3cc(-c4ccc(SC)cc4)ccc3n2C)c1,-0.9,7.2,5.3,-1.0,-1.2,-4.8
CCN(C(=O)CSc1nnc(-c2ccc(F)cc2)n1C)C1CCS(=O)(=O)C1 (configuration not stated),-0.1,-1.7,-1.0,-3.2,-0.4,-7.2
CCn1c2ccccc2c2cc(/C=N/NC(=O)c3ccccc3C)ccc21,-1.0,34.9*,6.2,-0.9,4.8,0.0
Cc1ccc(-c2ccc(CN3C(C(C)C)C(=O)N(Cc4cn(CCC5OCCO5)nn4)CCS3(=O)=O)cc2)c(C)c1 (configuration not stated),.,.,.,-1.5,1.8,.
Cn1c2ccccc2c2c(C(=O)O)cn(C3CCCC3)c(=O)c21,2.0,9.4,-2.0,-2.5,15.9,-6.8
O=S(c1ccccc1O)S(=O)c1ccccc1O (configuration not stated),.,-2.3,.,28.1*,2.5,.
CCc1nc2ccc(C(=O)NCCc3c[nH]c4ccccc34)cn2c1N(C=O)CCC(C)C,.,-6.4,.,-3.0,0.4,.
CC(C)CN(C(=O)COC(=O)c1cc2ccccc2cc1O)c1c(N)n(Cc2ccccc2)c(=O)[nH]c1=O,.,-2.1,.,-1.0,1.7,.
CCCSc1ncnc2[nH]ncc12,.,5.3,.,0.8,0.7,.
O=C(N=c1ccn(-c2nc3ccccc3nc2NS(=O)(=O)c2ccc(Cl)cc2)cc1)c1cccs1,17.2*,12.7,-14.0,-2.5,1.0,0.9
C[C@@H]1CCC(=O)N(CC[C@H](Sc2ccccc2)c2ccccc2)CC1,-1.4,6.7,0.2,-4.7,-1.6,-9.6
CCN(CC)c1ccc(/C=N/NC(=O)Cc2cccs2)c(O)c1,0.3,38.0*,13.0,?,0.0,-3.3
COc1ccc(NCC(=O)Nc2c(C)cccc2C)cc1S(=O)(=O)N1CCOCC1,.,-4.5,.,-5.2,-3.2,.
O=c1ccn(C2CCCCC2)c(=O)[nH]1,.,5.6,.,0.0,0.8,.
Cc1cc(=O)oc2cc(NC(=O)C3CCCC3)ccc12,0.4,12.6,4.3,-2.1,155.4*,41.2
O=C(O)c1cc(NN=Nc2ccc(Br)cc2)cc([N+](=O)[O-])c1,-1.3,31.0*,-1.0,?,-0.6,18.8
O=C(CNS(=O)(=O)c1cccs1)N1CCN(c2ccccc2F)CC1,-1.6,6.5,-11.3,-0.5,-0.5,3.0
CSc1ncccc1C(=O)N1CCC1(C)C(=O)NC(C)C (configuration not stated),.,9.8,.,-2.8,-5.8,.
CC(=O)Nc1cncc(-c2cccc(C(=O)NC3CC3)c2)n1,.,11.1,.,-4.2,1.6,.
CC(=O)Oc1ccc(/C=C(\NC(=O)c2cccc(Br)c2)C(=O)Nc2ccc(C(=O)O)cc2)cc1,0.7,32.4*,0.1,-3.9,-0.6,3.1
COCc1cc(C)nc(OCC(=O)N/N=C/c2ccc(O)cc2O)c1C#N,-2.7,34.7*,-2.8,1.3,2.2,-1.4
COc1ccccc1OCCn1nnc2ccccc21,-3.6,10.0,-2.6,-2.4,-1.2,5.1
Nc1c(S(=O)(=O)c2ccccc2)c2nc3ccccc3nc2n1C1CC1,1.5,3.1,2.6,-3.1,18.2,-7.8
COc1ccccc1NC(=O)COC(=O)c1c(NC(C)=O)sc(C)c1C,.,8.4,.,-2.5,-2.7,.
